We go through five compounds from PubChem BioAssay.

The nature of experiment [1]: binders of probe aFSTL3 on microarray, primary screen, stem cell growth factor project, biochemical, small-molecule microarray, fluorescence 635/667 (AID 1064).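 Also: measures binding of the biotinylated anti-FSTL3 antibody to printed compounds.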 The note with it: higher = more signal.
Experiment [2] can be described thus: binders from COS7 lysate, DM2A8 probe, primary screen, torsin A project, cell lysate, small-molecule microarray, fluorescence 635/667 (AID 1065). The note with it: higher = more signal, COS7 lysate expressing mutant human TOR1A.
A short description of experiment [3]: binders of probe aFGF2 on microarray, primary screen, stem cell growth factor project, biochemical, small-molecule microarray, fluorescence 635/667 (AID 1067).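 Also: measures binding of biotinylated aFGF2 protein to printed compounds on slides; z-score merges feature fluorescence and signal-to-noise across triplicate slides.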 Conditions: higher = more signal.
Experiment [4] can be described thus: binders of probe aFGF10 on microarray, primary screen, stem cell growth factor project, biochemical, small-molecule microarray, fluorescence 635/667 (AID 1071).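 Also: score merges 667 nm spot intensity and signal to noise from triplicate slides.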 Conditions: higher = more signal.
Experiment [5] concerns the target Neurogenic locus notch homolog protein 2 (Homo sapiens) (UniProt Q04721). Nature of the experiment: Notch2 binders on small-molecule microarrays, primary screen, biochemical, small-molecule microarray, 635 nm fluorescence, stem cell growth factors (AID 1073). The note with it: Notch2 binding, higher = more signal.
The target in experiment [6] is Pro-neuregulin-1, membrane-bound isoform (Homo sapiens) (UniProt Q02297). Nature of the experiment: NRG1 binders on small-molecule microarrays, primary screen, psychiatric disease protein project, biochemical, small-molecule microarray, fluorescence 635/667 (AID 1075).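 Also: score combines 667 nm spot fluorescence with signal to noise.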 Conditions: NRG1 binding, 635 nm fluorescence, higher = more signal.
Sequence of Pro-neuregulin-1, membrane-bound isoform (Homo sapiens) (Q02297 whole entry, looked up, the tested form may be a part, canonical isoform): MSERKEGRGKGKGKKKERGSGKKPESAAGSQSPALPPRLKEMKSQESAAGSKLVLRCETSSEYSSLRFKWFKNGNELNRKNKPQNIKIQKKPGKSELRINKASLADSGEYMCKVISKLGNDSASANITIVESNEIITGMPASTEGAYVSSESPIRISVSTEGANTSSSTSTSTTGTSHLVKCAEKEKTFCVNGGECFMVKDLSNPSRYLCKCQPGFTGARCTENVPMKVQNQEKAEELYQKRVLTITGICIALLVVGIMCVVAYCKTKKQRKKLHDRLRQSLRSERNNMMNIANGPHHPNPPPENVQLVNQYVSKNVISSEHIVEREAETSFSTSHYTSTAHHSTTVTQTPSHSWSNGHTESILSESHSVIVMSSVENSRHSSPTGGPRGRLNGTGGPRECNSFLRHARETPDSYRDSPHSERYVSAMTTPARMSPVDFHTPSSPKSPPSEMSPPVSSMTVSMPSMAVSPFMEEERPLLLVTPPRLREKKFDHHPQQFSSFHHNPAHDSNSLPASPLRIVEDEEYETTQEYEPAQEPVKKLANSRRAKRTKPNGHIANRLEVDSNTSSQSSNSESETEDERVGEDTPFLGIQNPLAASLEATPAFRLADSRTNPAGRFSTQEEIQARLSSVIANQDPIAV
The test system of experiment [7] is Neuregulin-1 EGF-like domain. Nature of the experiment: binders of neuregulin-1 EGF-like domain, primary screen, biochemical, small-molecule microarray, 635 nm fluorescence (AID 1081).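 Also: binding of the protein to compounds printed on small-molecule microarray slides.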 Conditions: small-molecule microarray binding, higher = more signal.
Experiment [8] is described as follows: FRG1 promoter luciferase signal modulators, primary screen, FRG1 inhibition for FSHD, cell-based, C2C12 myotubes, firefly/Renilla luciferase, luminescence (AID 1084). Conditions: higher = more signal, called active from +8 up or from −8 down.
The nature of experiment [9]: binders of probe aFST on microarray, primary screen, stem cell growth factor project, biochemical, small-molecule microarray, fluorescence 635/667 (AID 1086).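 Also: score merges 667 nm fluorescence with signal-to-noise of each printed compound spot.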 The note with it: higher = more signal.
Experiment [10] can be described thus: binders of probe aHhip on microarray, primary screen, stem cell growth factor project, biochemical, small-molecule microarray, fluorescence 635/667 (AID 1087).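 Also: score merges spot fluorescence at 667nm with spot signal to noise ratio.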 Conditions: higher = more signal.
For experiment [11], the system named is PRMT1 (protein arginine N-methyltransferase 1). Nature of the experiment: PRMT1 binders on small-molecule microarrays, primary screen, biochemical, small-molecule microarray, 635 nm fluorescence (AID 1088).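 Also: binding of Prmt1 protein to compounds spotted on small-molecule microarray slides.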 The note with it: small-molecule microarray binding, higher = more signal.
The nature of experiment [12]: yeast growth modulation, basal conditions, primary screen, YJM789 clinical isolate, OD600, 24 h (AID 1089).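 Also: growth of clinical yeast isolate S. cerevisiae YJM 789 seeded 1000 cells per well; test concentration not given here.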 Conditions: S. cerevisiae YJM789 growth, higher = more signal, called active from +8 up or from −8 down.
Experiment [13] in a line: fission yeast growth modulation, primary screen, strain 972, OD600, 24 h, no modulator (AID 1090).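 Also: basal condition with compound alone and no growth modifier present; test concentration not given here.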 Conditions: S. pombe 972 growth, higher = more signal, called active from +8 up or from −8 down.
Experiment [14] in a line: S. cerevisiae growth modulation with rapamycin, primary screen, strain BY4716, OD600, 96 h (AID 1091). Also: test concentration not given here. Conditions: higher = more signal, called active from +8 up or from −8 down.
Experiment [15] addresses Torsin-1A-interacting protein 2 (Homo sapiens) (UniProt Q8NFQ8). As to the kind of experiment: LULL1 binders on small-molecule microarray, primary screen, cell lysate, human LULL1 lysate, 635/667 nm fluorescence (AID 1092).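 Also: probe is lysate of COS7 cells overexpressing human LULL1; score merges per-feature 667 nm fluorescence with signal-to-noise.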 Conditions: hLULL1 lysate binding, 635 nm fluorescence, higher = more signal.
Experiment [16] can be described thus: E. coli growth modulation, two-sided OD650, primary screen, E. coli filamentation project, strain DRC41, 24 h (AID 1093).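 Also: MC1000 strain lacking acrAB efflux and sulA so SOS filamentation is blocked; test concentration not given here.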 Conditions: OD650, 24 h, higher = more signal, called active from +8 up or from −8 down.
The nature of experiment [17]: small-molecule microarray binders of probe aLefty2, primary screen, biochemical, biotinylated probe, 635/667 nm fluorescence (AID 1094).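 Also: score merges spot fluorescence near 667 nm with spot signal-to-noise ratio.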 Conditions: higher = more signal.
Experiment [18] has as its system Noggin (protein binding on small-molecule microarray). As to the kind of experiment: Noggin binders on small-molecule microarray, primary screen, biochemical, 635/667 nm fluorescence (AID 1095).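 Also: score merges 667 nm feature fluorescence with signal to noise over triplicate slides.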 Conditions: 635 nm fluorescence, higher = more signal.
The target of experiment [19] is Neurogenic locus notch homolog protein 3 (Homo sapiens) (UniProt Q9UM47). As to the kind of experiment: NOTCH3 binders on small-molecule microarray, primary screen, biochemical, 635/667 nm fluorescence (AID 1096). Conditions: NOTCH3 binding, 635 nm fluorescence, higher = more signal.
Sequence of Neurogenic locus notch homolog protein 3 (Homo sapiens) (Q9UM47 whole entry, looked up): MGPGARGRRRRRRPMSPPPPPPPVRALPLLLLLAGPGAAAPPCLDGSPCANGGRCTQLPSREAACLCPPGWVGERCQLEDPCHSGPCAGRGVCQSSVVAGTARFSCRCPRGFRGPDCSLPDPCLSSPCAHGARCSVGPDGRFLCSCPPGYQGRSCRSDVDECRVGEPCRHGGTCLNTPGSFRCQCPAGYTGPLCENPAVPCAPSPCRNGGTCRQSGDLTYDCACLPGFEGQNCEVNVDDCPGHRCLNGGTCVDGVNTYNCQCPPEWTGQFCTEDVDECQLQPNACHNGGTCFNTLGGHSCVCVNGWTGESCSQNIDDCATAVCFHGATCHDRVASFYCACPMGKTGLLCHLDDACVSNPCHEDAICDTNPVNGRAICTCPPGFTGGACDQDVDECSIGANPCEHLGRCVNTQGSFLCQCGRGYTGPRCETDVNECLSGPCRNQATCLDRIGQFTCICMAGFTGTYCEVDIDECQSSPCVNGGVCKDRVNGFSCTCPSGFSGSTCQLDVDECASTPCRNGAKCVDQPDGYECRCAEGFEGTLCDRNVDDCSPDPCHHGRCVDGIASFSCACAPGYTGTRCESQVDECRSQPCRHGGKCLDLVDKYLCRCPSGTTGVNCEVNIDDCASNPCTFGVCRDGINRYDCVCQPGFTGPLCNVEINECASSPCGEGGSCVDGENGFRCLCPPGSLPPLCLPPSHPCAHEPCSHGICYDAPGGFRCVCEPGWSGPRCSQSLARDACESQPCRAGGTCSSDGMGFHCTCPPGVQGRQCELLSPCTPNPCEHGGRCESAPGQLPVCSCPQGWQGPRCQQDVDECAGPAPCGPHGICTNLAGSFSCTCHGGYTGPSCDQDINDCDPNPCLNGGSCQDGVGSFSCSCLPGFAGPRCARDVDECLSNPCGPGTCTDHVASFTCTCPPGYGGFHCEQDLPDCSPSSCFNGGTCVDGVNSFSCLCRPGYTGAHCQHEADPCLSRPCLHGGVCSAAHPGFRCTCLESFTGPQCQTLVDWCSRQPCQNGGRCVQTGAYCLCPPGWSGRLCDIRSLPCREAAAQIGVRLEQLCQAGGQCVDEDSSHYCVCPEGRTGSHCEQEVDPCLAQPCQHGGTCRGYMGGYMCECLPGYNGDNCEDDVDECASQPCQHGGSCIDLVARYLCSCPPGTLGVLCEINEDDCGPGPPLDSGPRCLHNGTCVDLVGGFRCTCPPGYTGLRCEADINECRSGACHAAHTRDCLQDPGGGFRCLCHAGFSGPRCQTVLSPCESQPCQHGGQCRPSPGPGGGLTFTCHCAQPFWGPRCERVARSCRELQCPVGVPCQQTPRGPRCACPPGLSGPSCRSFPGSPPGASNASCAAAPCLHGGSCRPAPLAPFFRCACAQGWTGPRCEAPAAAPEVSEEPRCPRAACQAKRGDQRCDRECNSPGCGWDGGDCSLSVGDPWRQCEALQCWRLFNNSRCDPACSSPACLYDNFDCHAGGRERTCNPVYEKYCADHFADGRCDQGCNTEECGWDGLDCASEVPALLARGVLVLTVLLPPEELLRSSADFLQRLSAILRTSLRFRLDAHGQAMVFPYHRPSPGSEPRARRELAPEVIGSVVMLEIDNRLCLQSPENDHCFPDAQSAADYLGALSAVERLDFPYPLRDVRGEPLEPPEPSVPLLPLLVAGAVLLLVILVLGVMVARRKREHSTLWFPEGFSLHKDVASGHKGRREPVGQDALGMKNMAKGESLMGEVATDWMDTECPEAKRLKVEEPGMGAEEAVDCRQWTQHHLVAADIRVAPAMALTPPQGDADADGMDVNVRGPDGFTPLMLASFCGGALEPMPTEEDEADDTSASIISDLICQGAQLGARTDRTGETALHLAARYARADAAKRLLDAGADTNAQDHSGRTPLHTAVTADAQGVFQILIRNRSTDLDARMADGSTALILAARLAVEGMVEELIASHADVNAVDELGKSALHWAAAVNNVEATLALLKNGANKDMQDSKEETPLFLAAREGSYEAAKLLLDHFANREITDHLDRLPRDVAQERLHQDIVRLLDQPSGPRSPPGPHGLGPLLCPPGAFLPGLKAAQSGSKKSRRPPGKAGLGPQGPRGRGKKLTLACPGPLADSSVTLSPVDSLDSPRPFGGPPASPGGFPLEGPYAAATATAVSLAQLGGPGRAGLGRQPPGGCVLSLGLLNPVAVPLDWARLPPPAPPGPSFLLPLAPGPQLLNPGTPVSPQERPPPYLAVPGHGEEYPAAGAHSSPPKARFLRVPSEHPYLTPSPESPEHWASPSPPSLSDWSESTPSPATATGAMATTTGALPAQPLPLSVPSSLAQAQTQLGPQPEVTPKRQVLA
A short description of experiment [20]: small-molecule microarray binders of probe aEGFR, primary screen, biochemical, biotinylated probe, 635/667 nm fluorescence (AID 1097).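 Also: probe is a biotinylated anti-EGFR antibody binding compounds printed on slides; score combines fluorescence near 667 nm and signal to noise of each spot.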 Conditions: higher = more signal.

Active and inactive are the calls of the source.

Sequence of Torsin-1A-interacting protein 2 (Homo sapiens) (Q8NFQ8 whole entry, looked up): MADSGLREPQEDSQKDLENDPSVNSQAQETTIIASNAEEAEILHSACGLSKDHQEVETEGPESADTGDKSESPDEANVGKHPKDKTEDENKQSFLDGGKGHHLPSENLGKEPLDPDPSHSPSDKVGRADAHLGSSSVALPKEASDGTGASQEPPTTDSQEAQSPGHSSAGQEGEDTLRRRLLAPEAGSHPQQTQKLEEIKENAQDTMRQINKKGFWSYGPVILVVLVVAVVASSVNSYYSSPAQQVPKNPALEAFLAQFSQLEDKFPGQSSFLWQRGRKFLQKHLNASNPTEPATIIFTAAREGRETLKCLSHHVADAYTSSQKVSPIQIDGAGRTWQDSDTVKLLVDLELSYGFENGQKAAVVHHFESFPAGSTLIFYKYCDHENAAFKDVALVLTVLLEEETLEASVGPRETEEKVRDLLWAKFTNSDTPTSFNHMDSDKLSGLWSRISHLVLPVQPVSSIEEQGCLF

Take `NC(=O)NCC#Cc1ccc2c(c1)[C@]1(C(=O)N2)[C@H](c2ccc(O)cc2)N2[C@H](c3ccccc3)[C@H](c3ccccc3)OC(=O)[C@H]2[C@@H]1C(N)=O`: the composite z-score was 0.373 in experiment [1]; -1.07 in experiment [2]; -0.0925 in experiment [3]; -0.568 in experiment [4]; -0.847 in [5]; -0.283 in [6]. Also, the composite z-score was 0.266 in [7]; -0.139 in experiment [9]; 0.202 in experiment [10]; 0.64 in [11]; 1.46 in [15]; -0.072 in experiment [17]. Moreover, the composite z-score is -0.238 in [18], -1.19 in experiment [19] and -0.187 in [20]. Besides, the z-score was -1.07 (inactive) in [8]; 0.321 (inactive) in experiment [12]; 0.736 (inactive) in experiment [13]; 0.183 (inactive) in [14]; 0.248 (inactive) in experiment [16].

Turning to `COCCCNC(=O)[C@]1(Cc2ccccc2CN=[N+]=[N-])N=C(c2ccc(OCCCO)cc2)O[C@@H]1c1ccccc1CN=[N+]=[N-]`, the composite z-score in experiment [1] is 0.726; in [2], 0.686; in experiment [3] it was 0.256; in [4], 1.03; in experiment [5], 1.25; in [6] it was 1.84. The composite z-score in [7] came to 1.15; in [9], 1.23; in experiment [10], 0.537; in experiment [11] it was 1.51; in experiment [15] it was 3.17; in experiment [17], 0.419. Moreover, the results for the composite z-score in experiment [18], in [19] and in experiment [20] were 0.342, 0.697 and 0.332, respectively. In addition, the z-score in experiment [8] is -1.35 (inactive); in experiment [12], -0.353 (inactive); in experiment [13], 1.34 (inactive); in [14], 31.6 (active); in [16], 0.378 (inactive).

In the case of `COc1ccc(C#Cc2ccc3c(c2)[C@]2(C(=O)N3)[C@H](C(=O)O)[C@H]3C(=O)O[C@H](c4ccccc4)[C@H](c4ccccc4)N3[C@@H]2c2ccc(OCCO)cc2)cc1`, the composite z-score was -0.397 in experiment [1]; 0.959 in experiment [2]; -0.0344 in experiment [3]; 0.903 in experiment [4]; 0.357 in experiment [5]; 1.88 in [6]. Besides, the composite z-score in [7] is 0.976; in [9], 0.794; in [10], 0.122; in experiment [11] it was 1.55; in experiment [15], 2.37; in experiment [17], 0.054. Besides, the composite z-score in [18] was 1; in experiment [19] it was 1.1; in experiment [20] it was -0.0433. The z-score is -0.176 (inactive) in experiment [8]; 2.76 (inactive) in experiment [12]; -0.0666 (inactive) in [13]; 1.08 (inactive) in [14]; 2.26 (inactive) in [16].

In the case of `COC(=O)c1c(CC[C@@H](CO)NC(=O)N[C@@H](C)Cn2cc(C3(O)CCCC3)nn2)oc(C(C)=O)c1C(=O)OC`, the composite z-score in experiment [1] is -0.36; in experiment [2], 0.715; in experiment [3], -0.154; in experiment [4], 0.143; in experiment [5], 0.263; in experiment [6], 0.974. The composite z-score in experiment [7] was 1.02; in experiment [9] it was 0.517; in experiment [10] it was 0.0002; in [11] it was 0.913; in experiment [15], 2; in experiment [17], -0.0126. Also, the composite z-score in [18] was 0.555; in experiment [19], 0.634; in experiment [20], -0.0237. The z-score is 0.533 (inactive) in experiment [8]; 0.009 (inactive) in [12]; -1.03 (inactive) in experiment [13]; -0.117 (inactive) in experiment [14]; -0.159 (inactive) in experiment [16].

`[N-]=[N+]=NCc1ccccc1[C@H]1OC(c2ccc(OCCCO)cc2)=N[C@@]1(Cc1ccccc1)C(N)=O`: the composite z-score in experiment [1] came to 0.712; in experiment [2] it was 0.163; in experiment [3], 0.0138; in [4], 0.68; in experiment [5] it was 1.05; in experiment [6], 1.36. For the same compound, the composite z-score in [7] was determined as 1.1; in experiment [9], 1.24; in experiment [10], 0.0623; in [11], 1.56; in [15], 3.37; in [17], 0.408. Moreover, the composite z-score in experiment [18] turned out to be 0.429; in [19], 1.13; in experiment [20] it was 0.29. The z-score in experiment [8] is 2.79 (inactive); in experiment [12], -0.116 (inactive); in [13] it was -1.07 (inactive); in experiment [14], -0.443 (inactive); in experiment [16] it was 0.369 (inactive).
